Compounds with a hit are over-represented: about 12% of the library has one in this group of screens.
Sfp inh: inhibitors of Bacillus subtilis Sfp phosphopantetheinyl transferase | Potency, µM, for inactives: largest response in the series, negative = inhibition, actives largely listed as inhibitors | 310,000 tested, 3.5% active | Biochemical Sfp PPTase activity, qHTS | AID 1490;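 note: the enzyme is Sfp with the accession as filed and its product quenches rhodamine fluorescence; potency is the fitted concentration of half-maximal effect; 0% = enzyme reaction without inhibitor and -100% = no enzyme wells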
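Sfp 15 nM + cpd, 15 min RT; start w/ rhodamine-CoA 5 uM, BHQ-2-YbbR 12.5 uM (final); 50 mM Hepes pH 7.6, 10 mM MgCl2, 0.01% NP-40, 0.01% BSA; read 525/598 nm at 0 and 30 min.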
JMJD2A Tudor: JMJD2A Tudor domain (human) inhibition; Potency, µM (series often up to 114 µM), without a hit: at the highest dose activity change, negative = inhibition, usual class: inhibitors; 390,000 tested, 4.4% active; AlphaScreen JMJD2A-Tudor / H3K4me3 peptide binding; O75164; AID 504339; note: potency is the fitted concentration of half-maximal effect; % is set by controls: 0 for no effect and ±100 for the full control effect; nearly all actives have a fitted effect of over 50% in size
BAZ2B inh: inhibitors of human BAZ2B bromodomain | Q9UIF8 | Potency, µM (series often up to 114 µM), inactives show at the top dose activity change, negative = inhibition, most hits filed as inhibitors | AlphaScreen BAZ2B-H3K14Ac peptide displacement | AID 504333 | 360,000 tested, 4.4% active; note: potency is the fitted concentration of half-maximal effect; % is set by controls: 0 for no effect and ±100 for the full control effect; nearly all actives have a fitted effect of over 60% in size
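Inhibition is scored as reduced AlphaScreen emission. The BAZ2B/b-H3(5-23)K14Ac complex (50 nM each) in PBS pH 7.4, 0.01% Tween-20 meets compound (up to 110 uM) for 30 min at RT before bead addition.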
G9a block: G9a (human) methyltransferase inhibition; Q96KQ7; 350,000 tested, 8.8% active; AID 504332; Potency, µM (series often up to 102 µM), for inactives: top-dose activity, negative = inhibition, usual class: inhibitors; G9a H3K9 monomethylation, AlphaScreen, 2 h; note: potency is the fitted concentration of half-maximal effect; % is set by controls: 0 for no effect and ±100 for the full control effect; nearly all actives have a fitted effect of over 75% in size
Target sequence (Q96KQ7 913-1193 limits assumed): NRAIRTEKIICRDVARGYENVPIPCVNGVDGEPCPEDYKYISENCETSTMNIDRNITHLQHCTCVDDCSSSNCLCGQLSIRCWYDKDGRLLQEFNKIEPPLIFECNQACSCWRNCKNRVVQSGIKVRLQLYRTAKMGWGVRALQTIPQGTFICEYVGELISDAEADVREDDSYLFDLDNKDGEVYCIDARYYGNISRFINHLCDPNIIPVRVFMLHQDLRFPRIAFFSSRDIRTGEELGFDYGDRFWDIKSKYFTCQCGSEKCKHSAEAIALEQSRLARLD
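Using a bead-based AlphaScreen, monomethylated H3K9 product from 2 h room-temperature reactions (G9a 20 nM, peptide 500 nM, SAM 20 uM) was detected with 0.5 ug/mL rabbit anti-H3K9me1 antibody.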
HP1b chromo inh: inhibitors of HP1-beta chromodomain binding to methylated histone tails; 390,000 tested, 0.56% active; AID 540317; Potency, µM (series often up to 114 µM), for inactives: top-dose activity change, negative = inhibition, usual class: inhibitors; AlphaScreen HP1-beta / biotin-H3K9me3 peptide binding; P83916; note: potency is the fitted concentration of half-maximal effect; nearly all actives have a fitted effect of over 70% in size
Target sequence (P83916 whole entry, looked up): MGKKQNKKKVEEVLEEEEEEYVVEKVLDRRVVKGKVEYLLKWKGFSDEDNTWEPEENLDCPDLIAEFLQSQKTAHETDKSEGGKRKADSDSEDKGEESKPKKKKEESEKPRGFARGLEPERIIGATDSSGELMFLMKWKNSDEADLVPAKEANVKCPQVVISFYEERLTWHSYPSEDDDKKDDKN
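AlphaScreen: HP1-beta (50 nM) preformed 30 min with biotin-H3(1-18)K9me3 peptide (50 nM) in PBS pH 7.4, 0.01% Tween-20. Compound added for 30 min at RT, then streptavidin donor/nickel chelate acceptor beads (10 ug/mL) for 30 min.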
Sfp inh conf: Sfp phosphopantetheinyl transferase inhibition, confirmation; shares compounds with Sfp inh; Sfp PPTase enzymatic assay, qHTS titration; Potency, µM (series often up to 114 µM), for inactives: at the top dose activity change, negative = inhibition, hits mostly inhibitors; 380 tested, 79% active;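 note: potency is the fitted concentration of half-maximal effect; plate controls were uninhibited Sfp reaction for no effect and no enzyme control for full effect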
Sfp PPTase gel: Inhibits Bacillus subtilis Sfp phosphopantetheinyl transferase. shares compounds with Sfp inh. purified Sfp, gel-based phosphopantetheinylation read-out. Potency, µM, most hits filed as inhibitors. 210 tested, 20% active. AID 2707;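 active = potency below 100 µM; inconclusive = dose-dependent response but potency above 100 µM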;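 note: band intensities scaled against SCH202676 control wells before curve fitting; potency is an IC50 for inhibitors of Sfp transfer activity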
JMJD2E inh-1: blocks human JMJD2E demethylase activity | shares compounds with BAZ2B inh | JMJD2E demethylase, FDH-coupled NADH fluorescence | Potency, µM (doses to about 57 µM), inactives show at the top dose activity, negative = inhibition, most hits filed as inhibitors | 130 tested, 89% active | AID 493212
ME-1 prolif: inhibitors of ME-1 leukemia cell proliferation, CBFb-RUNX1 project. AID 504370. 140 tested, 20% active. Potency, µM (series often up to 56.1 µM), without a hit: top-dose activity change, negative = inhibition, most hits filed as inhibitors. ME-1 cell proliferation, ATP luminescence, 48 h. shares compounds with BAZ2B inh
JMJD2E inh-2: JMJD2E (human) demethylase inhibition, confirmation | shares compounds with JMJD2A Tudor | Recombinant JMJD2E, FDH-coupled NADH fluorescence (FDH is formaldehyde dehydrogenase) | Potency, µM (doses to about 56.8 µM), inactives show at the highest dose activity change, negative = inhibition, hits mostly inhibitors | 140 tested, 93% active
FDH counter: counter-screen for JMJD2E inhibitors: Pseudomonas putida formaldehyde dehydrogenase. shares compounds with JMJD2A Tudor. FDH enzyme assay, NADH fluorescence kinetic. Potency, µM (highest dose often 56.7 µM), for the others: top-dose activity, negative = inhibition, hits mostly inhibitors. 140 tested, 10% active
* = called active by the depositor; i = inactive; ? = inconclusive; . = no result shown; ! = repeats disagree; [ ] = dose if it differs, or a comment. Unless noted, calls come from the whole dose curve; as a rule, active = well fitted curve in the direction sought with a large enough effect; inconclusive = small, poorly fitted or top-dose-only effect, or another doubt; inactive = no such curve, though single readings can be large; an effect the other way counts as inactive or inconclusive.

SMILES | Sfp inh | JMJD2A Tudor | BAZ2B inh | G9a block | HP1b chromo inh | Sfp inh conf | Sfp PPTase gel | others
CC(C)Nc1ccc(Nc2ccccc2)cc1 | 8.9µM* | 50µM* | 28µM* | 1.6µM* | 45µM* | 11µM* | ?
CCOC(=O)C1=CC(=C2C(=O)N(CC)C(=S)N(CC)C2=O)c2ccccc2O1 | 50µM* | -26% | ? | 25µM* | ? | 59µM* | i
NS(=O)(=O)c1ccc(N=Nc2c(O)[nH]c(=S)[nH]c2=O)cc1 | -8% | 1% | -15% | . | 22% | . | .
C[C@H](N)[C@H](O)c1ccc(O)c(O)c1 | 35µM* | . | . | 1.6µM* | . | ? | 74µM*
CCCCn1c(C)c(C(=O)OCC)c2c(CN3CCOCC3)c(O)ccc21 | -21% | ? | -38% | ? | -9% | . | .
N#Cc1ccccc1OCC(=O)N1CCN(CC(=O)Nc2ccc(F)cc2)CC1 | . | -3% | -4% | -45% | 36% | . | .
CC(C)c1cc2c(c(O)c1O)[C@@]1(C(=O)O)CCCC(C)(C)[C@@H]1CC2 | 1.4µM* | . | . | 3.5µM* | . | 2.6µM* | i
O=C1C2CC=CCC2C(=O)N1SC(Cl)(Cl)Cl (centres undefined) | 6.3µM* | . | . | 1.6µM* | . | 9.4µM* | 6.2µM*
CNCC1(c2ccccc2)CCCC1 | 10% | -6% | 1% | . | 36% | . | .
CC(C)[C@@]1(NC(=O)[C@H]2CC3c4cccc5[nH]cc(c45)C[C@H]3N(C)C2)O[C@@]2(O)C3CCCN3C(=O)[C@@H](Cc3ccccc3)N2C1=O (some centres undefined) | 79µM*! | . | . | 13µM*! | . | . | . | ME-1 prolif=?
O=c1c2ccccc2[nH]c(=S)n1-c1cccnc1 | -6% | -6% | -2% | . | 55% | . | .
CC[C@]12CC[C@H](O)CC1=CCC1C2CC[C@]2(C)C(=O)CCC12 (some centres undefined) | . | -11% | . | . | 24% | . | .
O=[N+]([O-])c1ccc(N2CCCNCC2)c2ncccc12 | -4% | -27% | -22% | ? | 15% | . | .
O=C(N[C@H]1CN2CCC1CC2)c1ccc(Cl)cc1 | -18% | . | . | ? | . | . | .
Cc1cccc(N2CCc3c2nc2ccccc2c3N)c1 | 28µM* | 3.2µM*! | ? | ? | ? | 26µM* | i
Oc1cccc2cc(N3CCNCC3)cnc12 | . | . | . | . | . | . | . | JMJD2E inh-1=?;JMJD2E inh-2=?;FDH counter=0%

High-throughput results as filed in PubChem BioAssay.
